Data from PubChem BioAssay.
Unmarked numbers belong to inactive results. For part of these data: Measured potencies and affinities stand elsewhere. The source made the active and inactive calls. Unless noted, how the calls were made is not given here.

Experiments:
[1] = antimalarial activity against Dd2 strain (AID 2302;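 active means growth inhibition above 50% at the single 2 µM test dose, taken to imply half-maximal potency below 2 µM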;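 further: 0% = DMSO untreated growth and 100% = chloroquine plus artemisinin killed control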); conditions: P. falciparum Dd2 in RBCs, LDH growth readout, 72 h; at 2 µM; stronger effect = higher value
[2] = human hepatoma cell viability loss – ATP luminescence, cytotoxicity control for P. falciparum antimalarial project, primary screen (AID 2303;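 active means inhibition above 50%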;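 further: 0% = DMSO wells and 100% = digitonin-killed cells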); conditions: HepG2 viability, 24-48 h, at 10 µM, stronger effect = higher value
[3] = biological target: L-lactate dehydrogenase (Plasmodium falciparum (isolate CDC / Honduras)) (UniProt Q27743); experiment: PfLDH activity inhibition – cell lysate, 3D7 strain, counter-screen for P. falciparum growth inhibition project (AID 2304);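 further: 0% = vehicle and 100% = reference inhibitor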; conditions: P. falciparum 3D7 crude extract, LDH APAD/NBT absorbance; at 2 µM; stronger effect = higher value
Chain of L-lactate dehydrogenase (Plasmodium falciparum (isolate CDC / Honduras)) (Q27743 whole entry, looked up): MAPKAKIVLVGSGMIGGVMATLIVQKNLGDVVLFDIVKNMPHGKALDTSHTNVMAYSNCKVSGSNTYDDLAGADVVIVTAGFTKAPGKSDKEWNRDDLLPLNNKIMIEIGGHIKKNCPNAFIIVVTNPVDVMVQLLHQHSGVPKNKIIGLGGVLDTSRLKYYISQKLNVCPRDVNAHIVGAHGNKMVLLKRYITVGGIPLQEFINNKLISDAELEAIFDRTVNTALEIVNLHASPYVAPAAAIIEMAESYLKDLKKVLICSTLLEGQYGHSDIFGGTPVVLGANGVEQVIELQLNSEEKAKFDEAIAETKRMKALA

[4] = inhibition of 3D7 malaria parasite growth – strain 3D7 (AID 2306);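 further: 0% = DMSO wells and 100% = chloroquine plus artemisinin control wells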; conditions: P. falciparum 3D7 erythrocytic growth, LDH absorbance, 72 h; at 2 µM; stronger effect = higher value
[5] = biological target: Calcium-dependent protein kinase 1 (Plasmodium falciparum (isolate 3D7)) (UniProt P62344); experiment: PfCDPK1 kinase inhibitors, biochemical, TCAMS library (AID 1159585; cut-off not given, nearly all actives have IC50 up to about 0.98 µM;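 further: inhibitors leave more ATP so luminescence rises with inhibition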); conditions: recombinant PfCDPK1, Kinase-Glo ATP depletion luminescence
Chain of Calcium-dependent protein kinase 1 (Plasmodium falciparum (isolate 3D7)) (P62344 whole entry, looked up): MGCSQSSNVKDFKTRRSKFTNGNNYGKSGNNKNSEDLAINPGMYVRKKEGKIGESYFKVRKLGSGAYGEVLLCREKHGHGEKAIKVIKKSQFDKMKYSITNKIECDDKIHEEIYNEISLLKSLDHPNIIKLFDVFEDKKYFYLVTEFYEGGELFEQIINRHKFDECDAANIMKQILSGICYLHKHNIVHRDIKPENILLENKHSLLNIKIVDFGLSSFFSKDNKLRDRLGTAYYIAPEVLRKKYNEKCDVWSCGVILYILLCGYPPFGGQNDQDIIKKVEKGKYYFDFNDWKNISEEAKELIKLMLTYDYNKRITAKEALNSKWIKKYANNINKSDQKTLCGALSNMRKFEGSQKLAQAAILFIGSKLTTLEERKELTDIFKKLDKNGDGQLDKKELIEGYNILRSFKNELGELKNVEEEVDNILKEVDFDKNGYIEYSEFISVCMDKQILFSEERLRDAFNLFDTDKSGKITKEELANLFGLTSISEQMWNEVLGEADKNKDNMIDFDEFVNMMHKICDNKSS

[6] = biological target: Plasmodium falciparum protein kinase 6 (PK6, PF3D7_1337100) (UniProt Q8IDW1); experiment: PfPK6 kinase inhibitors, biochemical, TCAMS library (AID 1159586); conditions: recombinant PfPK6, Kinase-Glo ATP depletion luminescence
Chain of Plasmodium falciparum protein kinase 6 (PK6, PF3D7_1337100) (Q8IDW1 1-305): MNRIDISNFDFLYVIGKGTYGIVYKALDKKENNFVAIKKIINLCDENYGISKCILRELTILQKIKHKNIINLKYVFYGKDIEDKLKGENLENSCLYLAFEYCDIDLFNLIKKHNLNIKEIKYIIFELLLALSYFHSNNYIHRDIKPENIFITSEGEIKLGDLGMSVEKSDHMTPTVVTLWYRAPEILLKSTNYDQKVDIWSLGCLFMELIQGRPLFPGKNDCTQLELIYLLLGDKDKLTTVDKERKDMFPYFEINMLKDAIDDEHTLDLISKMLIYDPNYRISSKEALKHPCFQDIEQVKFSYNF

[7] = biological target: Protein kinase 7 (PK7), Plasmodium falciparum 3D7 (PF3D7_0213400) (UniProt Q7YTF7); experiment: inhibition of Plasmodium PK7 catalytic activity – biochemical, TCAMS antimalarial set, Kinase-Glo luminescence (AID 1159587); conditions: recombinant PfPK7, Kinase-Glo ATP depletion luminescence
Chain of Protein kinase 7 (PK7), Plasmodium falciparum 3D7 (PF3D7_0213400) (Q7YTF7 1-343): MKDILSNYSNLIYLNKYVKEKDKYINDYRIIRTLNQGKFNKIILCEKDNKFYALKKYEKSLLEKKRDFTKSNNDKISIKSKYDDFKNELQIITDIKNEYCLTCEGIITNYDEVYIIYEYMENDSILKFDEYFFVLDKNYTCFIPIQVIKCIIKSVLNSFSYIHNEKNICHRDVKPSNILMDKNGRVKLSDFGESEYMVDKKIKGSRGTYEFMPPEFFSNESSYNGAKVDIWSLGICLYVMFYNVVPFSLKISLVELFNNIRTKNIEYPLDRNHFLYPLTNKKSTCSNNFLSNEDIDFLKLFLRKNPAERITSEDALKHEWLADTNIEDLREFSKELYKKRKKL

[8] = biological target: Calcium-dependent protein kinase 4 (Plasmodium falciparum (isolate 3D7)) (UniProt Q8IBS5); experiment: PfCDPK4 kinase inhibitors, biochemical, TCAMS library (AID 1159588; cut-off not given, nearly all actives have IC50 up to about 0.91 µM); conditions: recombinant PfCDPK4, Kinase-Glo ATP depletion luminescence
Chain of Calcium-dependent protein kinase 4 (Plasmodium falciparum (isolate 3D7)) (Q8IBS5 whole entry, looked up): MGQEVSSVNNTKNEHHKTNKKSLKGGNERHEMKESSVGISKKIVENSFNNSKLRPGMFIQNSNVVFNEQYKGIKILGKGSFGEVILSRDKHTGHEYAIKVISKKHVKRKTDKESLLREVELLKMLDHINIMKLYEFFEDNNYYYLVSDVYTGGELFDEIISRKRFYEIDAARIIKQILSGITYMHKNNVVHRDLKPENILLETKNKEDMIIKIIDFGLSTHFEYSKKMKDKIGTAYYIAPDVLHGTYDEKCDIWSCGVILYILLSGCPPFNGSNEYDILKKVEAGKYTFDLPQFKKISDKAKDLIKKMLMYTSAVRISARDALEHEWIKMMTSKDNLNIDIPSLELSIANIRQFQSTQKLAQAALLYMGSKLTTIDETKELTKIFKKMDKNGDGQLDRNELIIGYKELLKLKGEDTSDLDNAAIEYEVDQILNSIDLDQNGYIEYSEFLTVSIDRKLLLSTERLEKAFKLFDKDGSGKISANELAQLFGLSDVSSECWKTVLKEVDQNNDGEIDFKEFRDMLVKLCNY

Structure (SMILES) | growth inhibition [1] | inhibition [2] | inhibition [3] | growth inhibition [4] | outcome [5] | outcome [6] | outcome [7] | outcome [8]
CCc1cn2c3c(cc(C(=O)N[C@@H](Cc4cccc(Cl)c4)[C@H](O)CNC4CCCCC4)cc13)N(C)S(=O)(=O)CC2 | 98% (active) | 12% | 2% | 97% (active) | inactive | inactive | inactive | inactive
O=C(C=Cc1ccc(Cl)c(Cl)c1)NCCCCCN1CCCC(CCCNS(=O)(=O)c2cccc(C(F)(F)F)c2)C1 (stereo not drawn) | 33% | 81% (active) | -3% | 94% (active) | inactive | inactive | inactive | inactive
COc1ccc(N2CCN(CCCCNC(=O)c3ccc(NC(=O)c4cccc(Cl)c4)cc3)CC2)c(OC)c1 | 33% | 18% | 0% | 101% (active) | inactive | inactive | inactive | inactive
O=C(NCCc1ccc(Cl)c(Cl)c1)C1CCCN(C(=O)c2ccc(O)c(-c3ccc(Cl)c(Cl)c3)c2)C1 (stereo not drawn) | 65% (active) | -9% | -3% | 96% (active) | inactive | inactive | inactive | inactive
Oc1ccc(CCNc2nc(NCc3ccccc3-c3ccc(F)cc3)nc(N3CCNCC3)n2)cc1 | 24% | 15% | 0% | 92% (active) | inactive | inactive | inactive | inactive
Cc1cccc(CN2CCCN(Cc3cccc(C(=O)Nc4ccc(C(C)(C)C)cc4)c3)CC2)c1 | 40% | 98% (active) | 4% | 89% (active) | inactive | inactive | inactive | inactive
CC(C)Cn1cc(C2CCN(CCN3CCC(CNC(=O)c4ccc(-c5ccc(C(F)(F)F)cc5)cc4)CC3)CC2)c2ccccc21 | 87% (active) | 100% (active) | 0% | 101% (active) | inactive | inactive | inactive | inactive
COc1cncc(/C=C/c2cncc(C(=O)NCCc3ccc(Cl)cc3Cl)c2)c1 | 49% | -3% | -9% | 99% (active) | inactive | inactive | inactive | inactive
c1ccc2c(CNc3ccnc(NCc4cccc5ccccc45)n3)cccc2c1 | 71% (active) | 51% (active) | 3% | 99% (active) | inactive | inactive | inactive | inactive
N#Cc1ccc(N2CCN(Cc3cccc(-c4cccc(-c5nc6ccc(C(F)(F)F)cc6[nH]5)c4)c3)CC2)nc1 | 50% (active) | 15% | 6% | 99% (active) | inactive | inactive | inactive | inactive
COc1ccc2nc(N3CCN(C(=O)OC(C)(C)C)CC3)nc(NCCCc3ccccc3)c2c1 | 95% (active) | 9% | -2% | 102% (active) | inactive | inactive | inactive | inactive
NC1=NC2(CCCCC2)N(OCCCCCCCCNc2nc(N)nc(N)n2)C(N)=N1 | 99% (active) | 44% | -5% | 96% (active) | inactive | inactive | inactive | inactive
COc1cc(CNC2Cc3ccccc3C2)ccc1Oc1ccc2nc[nH]c2c1 | 50% (active) | 30% | -1% | 98% (active) | inactive | inactive | inactive | inactive
NC(N)=NCCCN(Cc1ccccc1)c1ccccc1 | 97% (active) | -13% | -3% | 100% (active) | inactive | inactive | inactive | inactive
CCN1CCN(CCCNc2c3ccccc3nc3ccccc23)CC1 | 3% | 44% | -1% | 100% (active) | inactive | inactive | inactive | inactive
O=C(Nc1ccc(N2CCN(Cc3c[nH]c4cc(F)ccc34)CC2)cc1)c1ccccc1-c1ccc(C(F)(F)F)cc1 | 7% | 20% | 9% | 85% (active) | inactive | inactive | inactive | inactive
CC(C)CCN1CCCN(Cc2ccc(C(=O)Nc3ccc(F)c(F)c3)cc2)CC1 | 27% | 36% | 5% | 88% (active) | inactive | inactive | inactive | inactive
CN(C)c1cccc2c(S(=O)(=O)Nc3cccc(CCN4CCC(N5CCCCC5)CC4)c3)cccc12 | 54% (active) | 41% | -2% | 98% (active) | inactive | inactive | inactive | inactive

Structure (SMILES) | growth inhibition [1] | inhibition [2] | inhibition [3] | growth inhibition [4] | outcome [5] | outcome [6] | outcome [7] | outcome [8]
O=C([C@@H]1CCCCN1c1ccc([N+](=O)[O-])c2ccccc12)N1CCN(c2ncccn2)CC1 | 5% | 50% (active) | 5% | 97% (active) | inactive | inactive | inactive | inactive
CC(Cc1ccc(NC(=O)c2ccc(NCCc3ccccc3)cc2)cc1)NCCc1cccc(Cl)c1 (stereo not drawn) | 1% | 25% | 4% | 92% (active) | inactive | inactive | inactive | inactive
Cc1ccc(OCC2CCN(c3ncc(C(=O)NCCCN4CCCC4=O)cc3Cl)CC2)cc1 | 71% (active) | 7% | 0% | 94% (active) | inactive | inactive | inactive | inactive
CC(=O)Nc1nnc(SCc2c(C)cc(C(C)(C)C)cc2C)s1 | 91% (active) | 3% | -4% | 98% (active) | inactive | inactive | inactive | inactive
N#Cc1ccc(N[C@@H](CC2CCCCC2)C(=O)N[C@@H]2CCCc3ccccc32)c2ccccc12 | 99% (active) | 12% | -5% | 99% (active) | inactive | inactive | inactive | inactive
c1ccc2[nH]c(Nc3ccc(Nc4nc5ccccc5[nH]4)cc3)nc2c1 | 27% | -3% | 1% | 98% (active) | inactive | inactive | inactive | inactive
CN(CCN)Cc1cccc(-c2cccc(-c3nc4ccc(C(F)(F)F)cc4[nH]3)c2)c1 | 98% (active) | 22% | 0% | 99% (active) | inactive | inactive | inactive | inactive
CCN(CC)CCNc1ccnc2[nH]c3ccc(Cl)cc3c12 | 92% (active) | 3% | 1% | 100% (active) | inactive | inactive | inactive | inactive
c1ccc(-c2nc3ccccc3[nH]2)c(Nc2ccnc3cc(-c4nccs4)ccc23)c1 | 98% (active) | -4% | 3% | 101% (active) | inactive | inactive | inactive | inactive
CC(=O)N(C)c1cccc(C(=O)Nc2ccc(-c3cccc(-c4nc5c(C)cccc5[nH]4)c3)cc2)c1 | 68% (active) | 86% (active) | -2% | 97% (active) | inactive | inactive | inactive | inactive
CS(=O)(=O)CCNCc1ccc(-c2ccc3c(Nc4ccc(Oc5ccccn5)cc4)ccnc3c2)o1 | 99% (active) | 0% | -7% | 100% (active) | inactive | inactive | inactive | inactive
CCc1cccc2c(C#N)cn(CC(=O)NCCc3ccccc3)c12 | 64% (active) | 1% | 2% | 95% (active) | inactive | inactive | inactive | inactive
O[C@H](c1cc(C(F)(F)F)nc2c(C(F)(F)F)cccc12)[C@@H]1CCCCN1 | 99% (active) | 29% | 7% | 99% (active) | inactive | inactive | inactive | inactive
Cc1nccn1Cc1cc(C(C)(C)C)c(O)c(C(C)(C)C)c1 | -4% | 8% | -5% | 99% (active) | inactive | inactive | inactive | inactive
O=C(Nc1nc2cc(S(=O)(=O)NCc3ccc(Cl)c(Cl)c3)ccc2n1CCCn1ccnc1)c1ccc(Cl)cc1 | 44% | -12% | 4% | 101% (active) | inactive | inactive | inactive | inactive
c1ccc(CN2CCC(NCc3ccc(-c4cccc(CNC5CCCC5)c4)cc3)CC2)cc1 | 100% (active) | 55% (active) | -8% | 101% (active) | inactive | inactive | inactive | inactive
Cc1cc(-c2nc3cncc(-c4cccc(CN5CCCC5Cc5cccnc5)c4)c3n2C)nn1C (stereo not drawn) | 73% (active) | -7% | -1% | 83% (active) | inactive | inactive | inactive | inactive
CC(C)NCc1cccc(-c2ccc(NC(=O)c3ccc(F)cc3)cc2)c1 | 3% | 7% | -1% | 92% (active) | inactive | inactive | inactive | inactive
